Test results from PubChem BioAssay (NCATS).
Records with an inconclusive call do not appear. Active and inactive are the calls of the source. Calls come from the whole dose curve; as a rule, active = well fitted inhibition curve with a large enough effect; inconclusive = small, poorly fitted or top-dose-only effect; inactive = no such curve, though single readings can be large or run the other way.

Test: Counterscreen for APE1 Inhibitors: Fluorescent Dye Displacement Validation Assay (AID 1707)
Settings: fluorescent dye displacement from DNA; series mostly up to 57.1 µM; activity change, negative = inhibition: at the top concentration
Source text: In order to distinguish true inhibitors of DNA-processing enzymes from promiscuous DNA-binding compounds among screening assay hits, we developed a homogeneous and miniaturized assay based on fluorescent dye displacement test as originally described by Tse and Boger (Accounts of Chemical Research (2004) 37: 61-69). The assay is based on the strong enhancement of fluorescence when Thiazole Orange (ThO) binds to double-stranded DNA: conversely, in the presence of a DNA-binding compound, Thiazole Orange is displaced from the DNA and its fluorescence is reduced.
Buffer. 50 mM Tris-HCl (pH7.5) containing 50mM NaCl, 2 mM MgCl2, and 0.01% Tween-20.
Buffer containing 250 nM ThO in columns 3 and 4 as negative control (no dsDNA).
Reaction mixture: 250 nM ThO and 50 nM dsDNA at final concentration dispensed throughout the plate: in columns 1, 2, 5-48. Column 1 is neutral (100% activity).
5''TAMRA- TC ACC FTC GTA CGA CTC
3'' AG TGG GAG CAT GCT GAG
where F denotes tetrahydrofuran.
Control: Pintool transfer of control compound WB64 (W4761, Sigma-Aldrich) to column 2 of all assay plates as a two-fold 16-point dilution in duplicate (concentration range 5.75 uM - 0.175 nM).
Four uL of reaction mixtures were dispensed to 1536-well Greiner black solid bottom plates. Compounds (23 nL) were transferred […] in order to measure the endpoint fluorescence using 480 nm excitation and 540 nm emission fluorescence protocol.

SMILES	activity change, negative = inhibition	outcome
C[C@]12CC[C@H](OS(=O)(=O)O)CC1=CCC1C2CC[C@]2(C)C(=O)CC[C@@H]12 (stereo not given in full)	-0.964% (inactive)	
C[C@]12CC[C@H]3[C@@H](CCC4C[C@H](O)CC[C@@]43C)[C@@H]1CC[C@@H]2O (stereo not given in full)	-1.84% (inactive)	
COc1cc(C[C@@H](C)N)c(OC)cc1I	1.31% (inactive)	
C=CCN1CCc2cccc3c2C1Cc1ccc(O)c(O)c1-3 (stereo not given)	-4.4% (inactive)	
CCCCN1C2CCC1CC(OC(c1ccc(F)cc1)c1ccc(F)cc1)C2 (stereo not given)	-1.61% (inactive)	
COC(=O)C(N)CCCN=C(N)N[N+](=O)[O-] (stereo not given)	1.14% (inactive)	
CCC(CO)NC(=O)[C@@H]1C=C2c3cccc4[nH]cc(c34)C[C@H]2N(C)C1 (stereo not given in full)	207% (inactive)	
C[C@H]1OC[C@@H](C[N+](C)(C)C)O1	4.09% (inactive)	
COc1cc(C=C(C#N)C#N)cc(O)c1O	61.1% (inactive)	
NC(Cn1ccc(=O)[nH]c1=O)C(=O)O (stereo not given)	2.21% (inactive)	
CCN1C[C@]2(C)CC[C@H](O)[C@@]34[C@@H]5C[C@@H]6[C@@H](OC)C[C@@](O)(C5[C@H]6O)[C@@H](C[C@@H]23)[C@@H]14	0.491% (inactive)	
CCN(CC)C(=O)N[C@@H]1C[C@@H]2c3cccc4[nH]cc(c34)C[C@H]2N(C)C1	9.95% (inactive)	
CCCN1CCC[C@@H]2Cc3n[nH]cc3C[C@H]21	1.65% (inactive)	
CCCN(CCC)C(=O)Cc1c(-c2ccc(Cl)cc2)nc2c(Cl)cc(Cl)cn12	-0.607% (inactive)	
CN1C[C@@H](CS(=O)(=O)N(C)C)C[C@@H]2c3cccc4c3c(cn4C)C[C@H]21	1.06% (inactive)	
CN1CCC23CCCC[C@H]2C1Cc1ccc(O)cc13 (stereo not given in full)	1.33% (inactive)	
O=C(OC1CCN(CCCl)CC1)C(c1ccccc1)c1ccccc1	-1.1% (inactive)	
CCCN(CCC)[C@@H]1CCc2c(F)ccc(O)c2C1	1.93% (inactive)	
C[C@@H]1O[C@@H](O[C@H]2C[C@@H](O)[C@]3(CO)[C@H]4[C@H](O)C[C@]5(C)[C@@H]([C@@H]6COC(=O)C6)CC[C@]5(O)[C@@H]4CC[C@]3(O)C2)[C@H](O)[C@H](O)[C@H]1O	1.81% (inactive)	
COc1ccc2c(c1O)-c1cccc3c1C(C2)N(C)CC3 (stereo not given)	-1.22% (inactive)	

SMILES	activity change, negative = inhibition	outcome
O=C(O)C1C2CCC(O2)C1C(=O)O (stereo not given)	-0.0724% (inactive)	
C[C@H]1C2Cc3ccc(O)cc3[C@]1(C)CCN2CC1CC1	2.87% (inactive)	
CC1Cc2cc3c(cc2C(c2ccc(N)cc2)=NN1)OCO3 (stereo not given)	-1.27% (inactive)	
COc1ccc2c3c1O[C@H]1C(=O)CC[C@@]4(O)C(C2)N(CC2CC2)CCC314 (stereo not given in full)	0.656% (inactive)	
CCNC(=O)[C@H]1O[C@@H](n2cnc3c(N)ncnc32)[C@H](O)[C@H]1O	0.186% (inactive)	
N#CC(=Cc1ccc(O)c(O)c1)C(N)=S	45.9% (inactive)	
C[N+]1(C)C2CC(OC(=O)C(CO)c3ccccc3)CC1C1OC12 (stereo not given)		inactive
C=CCN1CC[C@@]2(C)c3cc(O)ccc3CC1[C@@H]2C	1.38% (inactive)	
CCCN1CCc2cccc3c2C1Cc1ccc(O)c(O)c1-3 (stereo not given)	-1.48% (inactive)	
Oc1cc2c(cc1O)[C@H]1c3ccccc3CNC1CC2 (stereo not given in full)	1% (inactive)	
CCCN1CCC[C@@H](c2cccc(C#N)c2)C1	0.512% (inactive)	
Nc1ncnc2c1ncn2[C@@H]1O[C@H](COP(=O)(O)CP(=O)(O)OP(=O)(O)O)[C@H](O)[C@H]1O	1.28% (inactive)	
C[C@]12C=CC(=O)C=C1CCC1C2=CC[C@]2(C)[C@@H](C(=O)CN3CCN(c4cc(N5CCCC5)nc(N5CCCC5)n4)CC3)CC[C@@H]12 (stereo not given in full)	15.2% (inactive)	
C#CCN(C)C(C)Cc1ccccc1 (stereo not given)	1.86% (inactive)	
CC(C)(O)C1C2OC(=O)C1[C@]1(O)C[C@H]3O[C@]34C(=O)O[C@H]2[C@]14C (stereo not given in full) (tested in a mixture with another compound)	2.59% (inactive)	
NCC#Cc1ccccc1	3.11% (inactive)	
Oc1ccc2c3c1O[C@H]1[C@@H](O)CC[C@@]4(O)C(C2)N(CC2CCC2)CCC314 (stereo not given in full)	1.9% (inactive)	
CC(C)[C@@]1(NC(=O)[C@@H]2C[C@@H]3c4cccc5[nH]cc(c45)C[C@H]3N(C)C2)O[C@@]2(O)C3CCCN3C(=O)[C@H](Cc3ccccc3)N2C1=O (stereo not given in full)	4.37% (inactive)	
C[C@]12CC[C@@H](O)CC1CCC1C2CC[C@]2(C)C(=O)CC[C@@H]12 (stereo not given in full)	1.88% (inactive)	
CCCN1CCCC(c2cccc(O)c2)C1 (stereo not given)	2.48% (inactive)	
